Active and inactive are the calls of the source.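 How the source made its calls, unless noted: active means z-score of at least 1.8 in each of two replicates, scored against plate mean and spread of sample wells; inactive means the rest.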
What was measured:
[1] = viability loss with induced miR-34 in A549 – imaging, A549 dox-inducible miR-34, nuclei and caspase counts, primary screen (AID 1347080;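 active means compounds whose cell count with miR-34 switched on is under 0.7 times the count with it off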); details: A549 miR-34 inducible, Hoechst nuclei count, 48 h
[2] = MELAS cybrid and Rieske KO viability enhancers – cell-based, MELAS cybrids, Rieske KO mouse fibroblasts, CellTiter-Glo, primary screen (AID 1508586;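 active means mean z-score across replicates of 1.96 or higher in either the MELAS or the Rieske mutant cell line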;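 further: z relative to plate mean and SD of compound and empty wells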); details: low glucose
[3] = galactose survival enhancers in mitochondrial complex I cybrids – cell-based, galactose medium, ATP luminescence, primary screen (AID 1645843); details: complex I mutant cybrid cells, 72 h, stronger effect = higher value;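 further: positive z means more ATP and so rescue of galactose-driven cybrid death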
[4] = P. berghei load reduction in hepatocytes – cell-based, HepG2, luciferase luminescence, HepG2 viability, primary screen (AID 624349; in the data active means parasite load remaining mostly below about 12%, no sharp cut-off; inactive means mostly above about 10%;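 further: 100% = mean of DMSO negative control wells on the same plate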); details: P. berghei liver stage in HepG2, luciferase luminescence, concentration not given here; parasite load remaining: stronger effect = lower value; viability: measured here: HepG2 viability without parasites
[5] = stronger effect = lower value, cell number ratio, induced over uninduced
[6] = measured here: relative caspase fold change +Dox/-Dox
[7] = measured here: total cells with miR-34 induction, stronger effect = lower value
[8] = measured here: total cells without miR-34 induction
[9] = MELAS cybrid survival, CellTiter-Glo 48 h, stronger effect = higher value
[10] = Rieske KO mouse fibroblast survival, CellTiter-Glo 72 h

Structure (SMILES)	fold change [1, 5]	fold change [1, 6]	cell count [1, 7]	cell count [1, 8]	z-score [2, 9]	z-score [2, 10]	z-score [3]	parasite load remaining [4]	viability [4]
CN=C(NC)NCc1ccccc1	0.917 (inactive)	0.571	9010	9830	0.186 (inactive)	-0.223	0.38 (inactive)		
O=C1CCNC(=O)N1	0.882 (inactive)	0.303	8710	9870	0.298 (inactive)	0.144	0.585 (inactive)		
CCOc1ccccc1-c1ncnc2sc(C)c(C)c12	0.89 (inactive)	1.57	6100	6860	-0.535 (inactive)	0.672	0.07 (inactive)		
CO[C@H]1[C@@H]([C@@]2(C)O[C@@H]2CC=C(C)C)[C@]2(CC[C@H]1OC(=O)/C=C/C=C/C=C/C=C/C(=O)O)CO2	0.953 (inactive)	1.44	6670	7000	0.116 (inactive)	-0.135	-0.585 (inactive)	21% (inactive)	104%
CCCCCCCCCCCCCCCC(=O)O[C@@H]1[C@@H](O)[C@@H](O)[C@@H](C(NC(=O)[C@@H]2C[C@@H](CCC)CN2C)C(C)Cl)O[C@@H]1SC (some centres not stated)	0.867 (inactive)	1.18	9340	10800	0.27 (inactive)	-0.444	0.11 (inactive)	67.8% (inactive)	204%
CC[C@H]1OC(=O)[C@H](C)[C@@H](O[C@H]2C[C@@](C)(OC)[C@@H](O)[C@H](C)O2)[C@H](C)[C@@H](O[C@@H]2O[C@H](C)C[C@H](N(C)C)[C@H]2O)[C@](C)(O)C[C@@H](C)/C(=N/OCOCCOC)[C@H](C)[C@@H](O)[C@]1(C)O	0.917 (inactive)	1.04	9160	9990	-0.295 (inactive)	-0.333	0.145 (inactive)	72.6% (inactive)	69.5%
CCCCn1c(=O)c2c(ncn2CC(C)=O)n(CCCC)c1=O	0.978 (inactive)	1.23	10200	10400	0.541 (inactive)	0.0406	0.875 (inactive)	49% (inactive)	100%

— PubChem BioAssay
